PAX8 reporter: PAX8 transcriptional activity inhibition; inhibition, % at 12.6 µM; RMG-I TPO-luciferase reporter, SteadyGlo, 24 h; 360,000 tested, 1.2% active;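 active means mean replicate inhibition at least 60% with every replicate also reaching 60%; inconclusive means only one of the two criteria is met; inactive means mean below 60% and not all replicates reaching 60%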;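 further: luciferase light reporting Pax8 driven TPO promoter activity; plate controls were median of neutral control wells for no effect and mitoxantrone controls for full effect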
PGC1a acetyl inh: lowers PGC1a acetylation signal in U2OS cells; AlphaScreen anti-acetyl-lysine; with virally co-expressed GCN5 acetyltransferase; inhibition, % at 15.6 µM; 350,000 tested, 0.17% active; AID 651687;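 active means every replicate shows inhibition of at least 40%; inconclusive means mean inhibition at least 40% but some replicate below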;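 further: 0% = neutral control wells and 100% = positive control wells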
F508del corr: correctors of CFTR F508del function in bronchial epithelial cells. CFBE cells, YFP halide quenching; stimulated with forskolin plus potentiator P3; % fluorescence drop versus neutral controls. activity (quench increase), % at 7.58 µM. 350,000 tested, 0.36% active. AID 720511;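 active means mean added fluorescence quench of at least 8% versus neutral control, with both replicates also reaching 8%; inconclusive means only one of the mean or replicate conditions met; inactive means mean below 8% and not both replicates reaching 8%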;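 further: cells transiently co-express mutant CFTR-F508del with the halide-sensitive YFP; corrector assay measuring rescue of mutant channel to the surface after 24 h compound exposure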
GSIS activator: primary screen for activators of insulin secretion dependent on glucose, INS-1E cells, GLuc reporter luminescence. 370,000 tested, 0.61% active. activation, % at 16.6 µM. INS-1E GLuc reporter insulin secretion, 2-3 h;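 active means lowest replicate activation of at least 40%, so every replicate reaches that level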;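 further: 0% = median of neutral control wells and 100% = median of IBMX positive control wells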
EWS-Fli inh: EWS/Fli transcriptional activity inhibition | A673 NR0B1-luciferase reporter, viability-normalised | inhibition, % at 12.6 µM | 350,000 tested, 0.67% active;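 active means mean inhibition of at least 50% after viability correction, with every replicate also passing that limit; inconclusive means mean reaches 50% but only one of two replicates passes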;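 further: firefly luciferase signal divided by Alamar Blue viability fluorescence both relative to DMSO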
HIV Env fusion: HIV envelope-mediated fusion inhibition | 360,000 tested, 1.1% active | inhibition, % at 12.3 µM | HeLa-JRFL Env/CEM21 cell fusion, luciferase;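 active means mean replicate inhibition score of at least 50 and every replicate individually at or above 50; inconclusive means only one of the two criteria met; inactive means mean below 50 and not all replicates reaching 50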;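 further: 0% = plate neutral controls and 100% = maraviroc near 300 nM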
* hit, by the source's call; i = inactive; ? = inconclusive; nt = no result shown; [ ] = dose if it differs, or a comment. The list is not random: actives were taken first. Their share in the collection is about 2.7%.

SMILES | PAX8 reporter | PGC1a acetyl inh | F508del corr | GSIS activator | EWS-Fli inh | HIV Env fusion
Cc1ccc(NC(=S)N/N=C/c2c(C)nn(-c3ccccc3)c2N2CCCC2)cc1 | 7 | nt | 0 | 64* | -3 | nt
O=C(C[C@H]1C[C@H]2c3cc(NC(=O)C4CCC4)ccc3O[C@H]2[C@H](CO)O1)NCCN1CCCCC1 | -2 | 5 | 1 | 7 | -10 | 5[16.7 µM]
C[C@@H]1CCCCO[C@@H](CN(C)Cc2ccc(C(F)(F)F)cc2)[C@@H](C)CN([C@@H](C)CO)C(=O)c2cc(NC(=O)NC3CCCCC3)ccc2O1 | 49 | 12 | -1 | -14 | 0 | 9[16.7 µM]
COc1ccc(/C=N/OCC(=O)NC(c2ccccc2)c2ccccc2)cc1OC | -1 | nt | nt | -62 | 4 | 62*
O=C1NC(Cc2ccc(O)cc2)c2nc3cc(F)ccc3c(=O)n2-c2cc(Cl)ccc21 (configuration not stated) | 19 | nt | -2 | -5 | 0 | 2
O=C(c1ccc(C(=O)N2CCOCC2)s1)N1CCOCC1 | -12 | 0 | nt | nt | nt | 23
CC(=O)NCCNC(=O)CNC(=O)c1ccc(Cl)cc1 | 1 | nt | nt | 47* | nt | -21
Cc1ccc2c(c1)N(Cc1cccc(F)c1)C(=O)C(C)O2 (configuration not stated) | 8 | nt | -1 | -21 | 3 | 11
CCCCCCCCN1C(=O)[C@H](CC(=O)N2CCCCC2)C[C@@]2(C(=O)OC)CCCCC=C12 | -10 | nt | -4 | 47* | 3 | 23
COc1ccc(-c2ccc3oc(-c4ccc(OC)cc4)c(C#CCO)c3c2)cc1 | 32 | nt | 9.3* | -4 | -20 | 48
O=C(C[C@@H]1CC[C@H]2[C@@H](COC[C@H](O)CN2CC2CCOCC2)O1)NCC1CC1 | -5 | 8 | -1 | -3 | -3 | 20[16.7 µM]
C[C@H](NC(=O)C[C@H]1CC[C@H](NC(=O)C2CCOCC2)[C@H](CO)O1)c1ccccc1 | -13 | -2 | 2 | 2 | -4 | -1[16.7 µM]
O=C(Nc1ccccc1)Nc1ccc2c(c1)[C@H]1C[C@H](CC(=O)N3CCOCC3)O[C@@H](CO)[C@H]1O2 | -2 | 0 | 0 | 7 | -9 | 24[16.7 µM]
Cc1ccc(NN2C(=O)C=C(c3ccccc3)C2=O)cc1 | 24 | 2 | -8 | -5 | 63* | -52
COc1ccc(CCN2C(=O)CSC2=S)cc1OC | 90* | nt | -1 | 19 | 22 | -1
CC(C)CC#Cc1ccc2c(c1)O[C@H](CN(C)C(=O)c1ccccc1F)[C@@H](C)CN([C@H](C)CO)S2(=O)=O | nt | 3 | -4 | -12 | 24 | 11[16.7 µM]
O=C(N/N=C/c1sc(N2CCOCC2)nc1-c1ccccc1)c1cccc(S(=O)(=O)N2CCCC2)c1 | 74* | 4 | 1 | nt | 20 | 56*
COc1ccc(N(C(=O)CCl)C(C(=O)NCCc2ccccc2)c2cccs2)cc1 (configuration not stated) | 113* | 61* | -5 | 53* | 42 | nt
CCCOc1ccc(C2C(=O)N(C3CCCCC3)CC(=O)N2C2CC2)cc1OC (configuration not stated) | nt | nt | nt | 5 | nt | nt
CCN(C(=O)CN1CCN(c2ccccc2F)CC1)c1c(N)n(Cc2ccccc2)c(=O)[nH]c1=O | 3 | -2 | 0 | 1 | -5 | 6
Fc1ccc(CN2[C@@H]3CN(CC(F)(F)F)C[C@H]2C3c2ccccc2)cc1 (some centres not stated) | nt | nt | nt | -41 | nt | nt
O=[N+]([O-])c1ccc(CS(=O)c2ccccc2)cc1 (configuration not stated) | -1 | nt | 2 | nt | -11 | 7
CC1CC(C)CN(S(=O)(=O)c2ccc(NC(=O)c3ccc(=O)[nH]c3)cc2)C1 (configuration not stated) | 39 | 2 | -1 | -8 | 64* | nt
COc1ccc2[nH]c(=O)c(CN(Cc3cccs3)Cc3nnnn3Cc3ccccc3)cc2c1 | 18 | nt | nt | nt | nt | 98*
OC(CSc1nc2ccccc2s1)CC(O)c1ccccc1 (configuration not stated) | -8 | -9 | -1 | nt | -6 | -14[16.7 µM]
SMILES | PAX8 reporter | PGC1a acetyl inh | F508del corr | GSIS activator | EWS-Fli inh | HIV Env fusion
CC(=O)Nc1ccc(S(=O)(=O)N2CCN(CCCOc3ccccc3Cl)CC2)cc1 | 20 | nt | nt | nt | nt | -27
O=C(C[C@H]1C[C@H](C(=O)N2CCCCC2)[C@@]2(CCc3ccccc3)c3[nH]c4ccc(Cl)cc4c3CCN2C1=O)NCc1ccco1 | 73* | -2 | 5 | -6 | 22 | 18
C[C@H]1CN([C@@H](C)CO)C(=O)c2cc(C#CCN(C)C)cnc2O[C@H]1CN(C)Cc1cccc(F)c1 | -16 | -1 | 3 | 26 | -11 | 3[16.7 µM]
O=C(CN(C1CCCCC1)S(=O)(=O)c1ccc(F)cc1)NCC1CCCO1 (configuration not stated) | 45 | 35 | 21* | -14 | 20 | nt
CCOc1ccc(/C=N/Nc2cc(N3CCOCC3)ncn2)c(O)c1 | 49 | 4 | 7 | nt | 4 | 11
CCOc1ccc(C(=O)Nc2cccc(-c3nc4ccccc4[nH]3)c2C)cc1[N+](=O)[O-] | 13 | 3 | nt | -8 | 83* | 16
CN(C)CCCN(C(=O)CCOc1ccccc1)c1nc2ccc(F)cc2s1 | 86* | 50* | -27 | 45* | 9 | 10
COc1ccc([C@@H]2[C@@H]3C(=O)N(C(C)(C)C)C(=O)[C@@H]3[C@]3(Cc4ccccc4)C(=O)N(c4ccc(C(F)(F)F)cc4)C(=O)N23)cc1 | -16 | 3 | 9.0* | 1 | -14 | 42
C[C@@H]1CC=CC[C@H](c2ccc(F)cc2)NC(=O)[C@H](C)N(C)C(=O)c2ccccc2O1 (mixture of isomers) | nt | nt | nt | 1 | nt | nt
O=C(Nc1ccc2c(c1)[C@H]1C[C@H](CC(=O)N3CCc4ccccc4C3)O[C@H](CO)[C@H]1O2)C1CCOCC1 | 10 | 2 | 0 | -19 | -5 | ?
CC1(C(=O)NS(=O)(=O)c2ccc(Cl)s2)CCN1C(=O)C1(c2ccc(Cl)cc2)CCC1 (configuration not stated) | 1 | 17 | 5 | 59* | -2 | i
CCCCCCCCCCCCCCCC[N+](C)(C)CC | 107* | 0 | 0 | 298* | 53* | ?
Cc1ccccc1Cn1ccc(NC(=O)c2nn(C)cc2[N+](=O)[O-])n1 | 72* | nt | nt | -4 | nt | 11

Source: PubChem (Broad Institute)
